# Results taken from PMC4336329 (PLoS ONE, 2015).
# Screen size: about 310,000 compounds; about 14,000 (4.5%) showed an effect of 50% or more. Effects have a minus sign here. Shown is part of a subset that was picked to be rich in strong results.
# Target: human ether-à-go-go-related gene (hERG) potassium channel (human, UniProt Q12809)
# Test: primary screen, population patch clamp on CHO cells stably expressing hERG; higher = less effect of the substance
# 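Note: peak tail current of the secondary pulse compared with the same well before compound.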
# Sequence of human ether-à-go-go-related gene (hERG) potassium channel (Q12809 whole entry, looked up): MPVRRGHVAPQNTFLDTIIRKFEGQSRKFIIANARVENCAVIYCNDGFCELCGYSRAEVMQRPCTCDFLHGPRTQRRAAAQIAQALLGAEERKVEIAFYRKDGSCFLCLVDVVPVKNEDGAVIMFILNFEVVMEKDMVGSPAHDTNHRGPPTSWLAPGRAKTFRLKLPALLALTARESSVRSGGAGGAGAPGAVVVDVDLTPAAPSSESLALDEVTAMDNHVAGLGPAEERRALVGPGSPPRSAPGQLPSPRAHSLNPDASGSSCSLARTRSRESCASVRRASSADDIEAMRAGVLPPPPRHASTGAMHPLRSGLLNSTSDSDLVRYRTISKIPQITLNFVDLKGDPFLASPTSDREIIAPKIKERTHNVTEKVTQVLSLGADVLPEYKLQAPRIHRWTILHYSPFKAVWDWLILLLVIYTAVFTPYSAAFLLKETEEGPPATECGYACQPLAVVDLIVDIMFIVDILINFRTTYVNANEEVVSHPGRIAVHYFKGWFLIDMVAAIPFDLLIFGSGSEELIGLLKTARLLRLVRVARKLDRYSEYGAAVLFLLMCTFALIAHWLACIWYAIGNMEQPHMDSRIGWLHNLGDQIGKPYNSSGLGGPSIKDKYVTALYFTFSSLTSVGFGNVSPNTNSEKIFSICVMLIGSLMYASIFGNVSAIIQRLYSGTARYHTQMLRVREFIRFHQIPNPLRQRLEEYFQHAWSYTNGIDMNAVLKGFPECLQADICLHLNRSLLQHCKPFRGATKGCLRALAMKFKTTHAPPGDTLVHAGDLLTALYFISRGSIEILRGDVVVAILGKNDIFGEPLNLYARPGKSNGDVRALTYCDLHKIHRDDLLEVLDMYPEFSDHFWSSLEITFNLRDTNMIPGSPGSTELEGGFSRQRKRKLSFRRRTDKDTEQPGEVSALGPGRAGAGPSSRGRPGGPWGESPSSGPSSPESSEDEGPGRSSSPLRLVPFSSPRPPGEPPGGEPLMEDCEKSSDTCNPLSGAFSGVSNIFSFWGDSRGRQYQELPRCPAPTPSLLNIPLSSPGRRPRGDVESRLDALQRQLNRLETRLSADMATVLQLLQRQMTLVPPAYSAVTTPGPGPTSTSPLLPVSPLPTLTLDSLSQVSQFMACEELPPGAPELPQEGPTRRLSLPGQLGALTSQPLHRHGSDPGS
row,SMILES,"hERG current change (%, negative = inhibition) at 10uM"
1,Cc1ccc(C(=O)C2CCN(CC(=O)Nc3ccc(N(C)C)cc3)CC2)cc1,-36.4%
2,O=C(CSc1nnc(SCc2ccc(Cl)cc2)s1)N1CCN(C(=O)c2ccco2)CC1,-33.7%
3,CCN(c1ccccc1)S(=O)(=O)c1ccc(C(=O)N(CCCN(C)C)c2nc3c(C)cccc3s2)cc1.Cl,-34.7%
4,CC(C)OCCCn1c(=O)c2ccccc2n2c(CCC(=O)NCc3ccccn3)nnc12,-14.4%
5,Cn1c(Br)nc2c1c(=O)n(Cc1ccccc1)c(=O)n2C,-10.2%
6,Cc1ccc(CSc2sc(C(=O)c3ccccc3)c(N)c2C#N)cc1,6.41%
7,CN(CC(=O)Nc1ccc(F)c(F)c1F)C(=O)C1CCCC1,1.05%
8,CCCCOc1ccc(C(=O)CCN2CCCCC2)cc1.Cl,-61.5%
9,CN(C)C1=NC[C@H](Cc2ccccc2)N1CCc1cccc(F)c1,-64.1%
10,CCn1c(=O)n(CC)c2cc(NC(=O)CSc3ccc([N+](=O)[O-])cn3)ccc21,-5.04%
11,Cc1cc(C)n(CC(=O)NNC(=O)c2ccc(NC(=O)CC#N)cc2)n1,5.56%
12,Cl.c1ccc(CN2CCOCC2)cc1,22%
13,c1ccc2c(NCCc3c[nH]c4ccccc34)c3ccccc3nc2c1,-74.7%
14,Cc1cc(C)cc(NC(=O)CCC(=O)Nc2cc(C)on2)c1,8.01%
15,C(=N\N=C\c1cccs1)/c1cccs1,-2.57%
16,O=C(NCc1cccs1)c1cc2c(s1)-c1ccccc1OC2,1.42%
17,CCOC(=O)CSc1nc(N)nc(C)c1Cl,13.4%
18,O=C(Cc1ccccc1)N[C@H](c1ccccc1)P(=O)(O)CO,8.47%
19,COc1cc(CN2CCN(Cc3ccc(C)cc3)CC2)c([N+](=O)[O-])cc1OC.O=C(O)C(=O)O,-77.2%
20,CC(C)CCCC(C)NC(=O)c1cc(S(=O)(=O)N2CCCCC2)ccc1N1CCOCC1 (centres unmarked),-36.8%
21,COc1ccc(OCC(=O)Nc2cccc(C(C)=O)c2)cc1,-7.29%
22,CN1CCN(c2nc(-c3ccccc3Cl)nc3ccccc23)CC1,-73.8%
23,CCOC(=O)C1CCCN(C(=O)c2cc(Nc3ccc(OC)c(OC)c3)nc3ccccc23)C1 (centres unmarked),-14.9%

row,SMILES,"hERG current change (%, negative = inhibition) at 10uM"
1,COc1ccc(/C=C2\COc3ccccc3C2=O)cc1OC,-17.1%
2,CCc1c(C)c(C#N)c2nc3ccccc3n2c1Nc1c(C)n(C)n(-c2ccccc2)c1=O,-5.49%
3,O=C(CCNS(=O)(=O)c1cccs1)NC1CCN(Cc2ccccc2)CC1,9.19%
4,CCC(C(=O)Nc1ccccc1OC)n1c(C(=O)OC)cc2ccsc21 (centres unmarked),-11.3%
5,Cc1ccc(S(=O)(=O)N2CCCC(c3nnc4n3-c3ccccc3SC4)C2)cc1 (centres unmarked),-92.8%
6,CN(C)CCCNc1nc(-c2ccccc2)nc2ccccc12.Cl,-13.5%
7,O=C(OCc1cc(-c2ccccc2)no1)c1ccc2ccccc2n1,12.2%
8,Cc1cc(NC(=O)C23CC4CC(CC(C4)C2)C3)n[nH]1,-0.917%
9,COCCCNC(=O)c1cc(Sc2ccc(F)cc2)nc2ccccc12,-26.9%
10,O=C(NCCS(=O)(=O)N1CCN(c2ccc(F)cc2)CC1)C12CC3CC(CC(C3)C1)C2,-10.5%
11,COc1ccc(N(CC(=O)Nc2cc(OC)c(OC)cc2C(=O)O)S(=O)(=O)c2c(C)noc2C)cc1,15.9%
12,Fc1ccc(C2CC(c3ccccc3)Nc3ncnn32)cc1 (centres unmarked),-45.9%
13,CC(C)(C)c1csc(NC(=O)c2cccnc2)n1,13.6%
14,CCCCC[C@H]1CN(CCc2ccccc2)C(=O)[C@@H]1CC(=O)NCc1ccc(OC)cc1,-61.8%
15,COc1cc(C(=O)N2CCN(C(=O)COc3ccc4ccccc4c3)CC2)cc(OC)c1OC,-73%
16,O=C(NNc1cc(Cl)cc(Cl)c1)C1CCC1,21.9%
17,CCCN1CCN(C(=O)c2ccc(Sc3ccc(C)cc3)c(NC(C)=O)c2)CC1,-50.6%
18,CN1CCCN(C(=O)c2ccc(Cl)s2)CC1,-93.3%
19,CN1CCN(Cc2nc3c(c(=O)[nH]c(=O)n3C)n2CCc2ccccc2)CC1,-28.1%
20,CCOc1ccc(C(=O)Nc2ncn[nH]2)cc1,19.1%
21,CC(C)(C)NC(=O)COC(=O)c1cc(S(=O)(=O)N2CCCCC2)ccc1N1CCOCC1,-6.23%
22,COc1ccc(CNC(=O)C2=CC(c3ccc(OC)c(OC)c3)=NS(=O)(=O)N2C)cc1,-21.8%
23,CCCC1=Nc2cc(C(=O)N3CCC(C(N)=O)CC3)ccc2Sc2ccccc21,4.75%

row,SMILES,"hERG current change (%, negative = inhibition) at 10uM"
1,CCOc1cc(/C=N/NC(=O)c2cccnc2)ccc1OCC(=O)N(C)C,19.3%
2,CCOc1ccccc1N(CC)C(=O)Cn1ncc2c(=O)oc3ccccc3c21,-26.1%
3,COc1ccc(OCC(=O)N2CCN(Cc3ccc(SC)cc3)CC2)cc1.O=C(O)C(=O)O,-50.9%
4,O=C(CNC(=O)c1ccc(-c2ccccc2)cc1)Nc1ccc(S(=O)(=O)Nc2ncccn2)cc1,4.04%
5,O=C(N/N=C/c1cccc(OC(=O)c2ccccc2Cl)c1)c1cccnc1,-17%
6,O=C(OCn1nnc2ccccc2c1=O)c1cc(-c2ccccc2Cl)nc2ccccc12,12.8%
7,CCOc1ccccc1CN1CCN(Cc2ccc(C)o2)C(CCO)C1 (centres unmarked),-12.9%
8,COc1ccccc1/C=C/C=N/NC(=O)c1cnccn1,13.5%
9,Cc1ccc(S(=O)(=O)N2CCN(C)CC2)c(C)c1N(C)S(=O)(=O)c1ccc(Cl)cc1,-68.7%
10,CCOC(=O)CSc1nc(C)c2ccccc2n1,0.921%
11,O=C(c1cccc([N+](=O)[O-])c1)c1ccc2c(c1)OCCOCCOCCO2,-52.8%
12,COc1cc2nc(CN(CCC(C)C)Cc3nc4cc(OC)c(OC)cc4c(=O)[nH]3)[nH]c(=O)c2cc1OC,-2.68%
13,COC(=O)CC1C(=O)NCCN1C(=O)CSc1nc2cc(Cl)ccc2o1 (centres unmarked),13.5%
14,CCCC1(C(=O)OC)NC(c2ccc(OC)c(OC)c2)C2C(=O)N(c3ccc4c(c3)OCO4)C(=O)C21 (centres unmarked),16.7%
15,CCN(CC)CCn1c(SCC(=O)Nc2ccc(F)cc2)nc2c(sc3ccccc32)c1=O.Cl,-14.9%
16,N/C(=N\OC(=O)/C=C/c1ccccc1)c1ccc(Br)cc1,4.83%
17,Cc1nn(-c2cc(N3CCNCC3)ccc2[N+](=O)[O-])c(=O)c2ccccc12,-11.4%
18,Cc1ccc(C2=C/C(=C\c3cccnc3)C(=O)O2)cc1,30.8%
19,CC1(C)C=C2[C@H]3CC[C@@H]4[C@@]5(C)CCC(=O)C(C)(C)[C@@H]5CC[C@@]4(C)[C@]3(C)CC[C@@]2(C(=O)O)CC1,-1.05%
20,COc1ccc2c(c1)CCc1c(C(=O)N3CCCC3)noc1-2,-7.79%
21,CN1C(CC(=O)c2ccccc2)CCCC1CC(O)c1ccccc1 (centres unmarked),-82.4%
22,CCCc1nc(SCC(N)=O)[nH]c(=O)c1CC,7.34%
23,Clc1ccc2c(c1)C1=C(C(c3ccncc3)O2)C(c2ccc(Br)cc2)n2ncnc2N1 (centres unmarked),4.44%

row,SMILES,"hERG current change (%, negative = inhibition) at 10uM"
1,Cc1cc(CNC(=O)CCc2nnc(CCCCc3ccccc3)o2)nn1C,38.1%
2,CCCOc1ccc(C(=O)CCN2CCCCC2)cc1.Cl,-31.6%
3,Cc1cc(N2CCN(c3nc4ccccc4s3)CC2)n2ncnc2n1,-77.6%
4,Cc1cc(C)c2nc(SCC#N)cc(C)c2c1,13.5%
5,COc1ccc(-c2c[n+](CC(=O)c3cccs3)c3n2CCC3)cc1.[Br-],10.4%
6,O=C(Nc1ccc(C(=O)N2CCN(c3ccccn3)CC2)cc1)c1ccc(Br)o1,-66.7%
7,O=C1CSC(c2ccc(Cl)cc2)N1C1CCCCC1 (centres unmarked),-14.4%
8,CC1CCN(c2ccccc2NC(=O)c2ccc([N+](=O)[O-])o2)CC1,25%
9,COc1ccc(C(CCN2CCOCC2)c2c(O)cc(OC)cc2OC)cc1 (centres unmarked),-47.1%
10,O=c1[nH]c(=O)n(CCc2ccccc2)c(O)c1C=NC1CC1,3.17%
11,O=C(Nc1cc(S(=O)(=O)N2CCOCC2)ccc1N1CCOCC1)c1cnccn1,-42.7%
12,CC1(C)CC(=O)C(C=NCCN2CCN(C(=S)Nc3ccccc3)CC2)=C(O)C1,-11.3%
13,CCn1c(SCc2nc(-c3ccccc3)no2)nnc1-c1cccs1,-61.2%
14,CN1C[C@@H]2C(c3ccccc3)C3(c4ccccc4)CC2(C3)[C@H]1c1ccccc1 (some centres unmarked),-25.7%
15,Cc1ccccc1N1CCN(CCC(=O)Nc2ccc(F)cc2)CC1,-67.5%
16,CC(C)Cn1c(N2CCN(CC(=O)Nc3ccc(Cl)cc3)CC2)nc2ccccc21,-70.5%
17,O=C(NCCN1CCOCC1)c1ccc2c(c1)N(Cc1ccccc1F)C(=O)c1ccccc1S2,-27%
18,CC(C)c1nnc(NC(=O)c2nc(S(=O)(=O)Cc3ccccc3F)ncc2Cl)s1,-5.79%
19,CSc1ccccc1OCc1cc(C(=O)N2CCCC(C)C2)no1 (centres unmarked),-0.622%
20,O=C(O)C1=C[C@H](c2coc3ccccc3c2=O)C[C@H](OCCCCO)O1,3.91%
